Bioassay records (PubChem)
GPT2 inh: inhibitors of human GPT2 alanine aminotransferase; Q8TD30; Recombinant GPT2, coupled pyruvate oxidase/HRP Amplex Red fluorescence; Potency, µM (top dose mostly 57.7 µM), most hits filed as inhibitors; 100,000 tested, 0.25% active; also: nearly all actives have a fitted effect of over 60% in size
Target sequence (Q8TD30 whole entry, looked up): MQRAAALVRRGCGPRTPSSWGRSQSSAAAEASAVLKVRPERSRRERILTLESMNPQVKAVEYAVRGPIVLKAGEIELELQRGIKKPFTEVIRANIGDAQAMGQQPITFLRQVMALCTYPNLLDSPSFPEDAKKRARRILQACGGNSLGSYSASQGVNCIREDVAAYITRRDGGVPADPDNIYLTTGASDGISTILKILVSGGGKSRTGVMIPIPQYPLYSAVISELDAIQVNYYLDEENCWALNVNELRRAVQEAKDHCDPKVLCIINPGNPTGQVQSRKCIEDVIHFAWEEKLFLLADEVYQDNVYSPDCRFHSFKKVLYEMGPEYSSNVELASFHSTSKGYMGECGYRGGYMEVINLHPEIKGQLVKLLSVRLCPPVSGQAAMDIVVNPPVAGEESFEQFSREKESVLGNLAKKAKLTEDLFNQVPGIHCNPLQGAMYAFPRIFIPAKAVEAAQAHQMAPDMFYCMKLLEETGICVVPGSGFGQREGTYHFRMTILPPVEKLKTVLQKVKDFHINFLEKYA
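Recombinant GPT2 (10ng/uL) with 250uM a-KG and 2mM L-alanine, 30 min at room temperature, in HEPES pH 7.5 buffer. Pyruvate detected by pyruvate oxidase/HRP/Amplex Red fluorescence after 30 min in the dark; AOA (50uM) as positive control.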
FLuc inh: inhibitors of firefly (Photinus pyralis) luciferase. AID 1347043. P08659. Potency, µM (series often up to 115 µM), most hits filed as inhibitors. purified P. pyralis luciferase, luminescence, biochemical. 76,000 tested, 2.5% active; also: nearly all actives have a fitted effect of over 65% in size
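FLuc 10nM, D-luciferin 10uM, ATP 10uM, Mg acetate 10mM, Tris acetate pH 7.5, Tween/BSA; cpd qHTS; enzyme added last; CCD luminescence.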
HEK cytotox: HEK 293 cell cytotoxicity | Potency, µM (series often up to 115 µM), hits mostly inhibitors | 94,000 tested, 6.6% active | AID 1345083 | HEK 293 viability, ATP luminescence (CellTiter-Glo), 48-72 h; also: nearly all actives have a fitted effect of over 60% in size
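HEK 293 cells at 250 cells/well were exposed to compounds by pintool transfer for 48 or 72 hr at 37 degree Celsius, 5% CO2. Viability was read as ATP-coupled luminescence with CellTiter-Glo after 10 min at room temperature.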
3T3 cytotox: kills NIH 3T3 cells; Potency, µM (series often up to 96.7 µM), usual class: inhibitors; NIH 3T3 viability, CellTiter-Glo ATP luminescence, 48-72 h; 94,000 tested, 4.3% active; AID 1345082; also: nearly all actives have a fitted effect of over 55% in size
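Cytotoxicity was measured by CellTiter-Glo ATP luminescence after 48 or 72 h compound exposure at 37 °C. Mouse NIH 3T3 fibroblasts were seeded at 400 cells/well and dosed by 23 nL pin transfer.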
NPR1 antag: human Npr1 receptor antagonism | P16066 | HEK293 hNpr1 GloSensor cGMP, ANP-stimulated luminescence | Potency, µM (top dose mostly 46.3 µM), most hits filed as inhibitors | 76,000 tested, 1.6% active | AID 1347048; calls by dose curve; also: nearly all actives have a fitted effect of over 60% in size
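HEK293 cells stably expressing human Npr1 and cGMP GloSensor pGS-40F, loaded 2 h with 2% GloSensor reagent, given compound 30 min at room temperature. Luminescence read before and 20 min after 0.1 nM hNppA.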
Of the large screens only hits and unclear results are named; the others gave an inactive call. In the library only some 10% were active in any assay of this set; here they are far more common. Unless noted, calls follow the shape of the dose curve; as a rule, active = well fitted curve in the direction sought with a large enough effect; inconclusive = small, poorly fitted or top-dose-only effect, or another doubt; inactive = no such curve, though single readings can be large; an effect the other way counts as inactive or inconclusive.

COc1cc(F)ccc1-c1nc(N2CCOCC2)cc2c1CN(c1ccccc1)C2=O	FLuc inh 70.8µM, HEK cytotox inconclusive
COC(=O)C1=C(C)N=C2SC=C(CC(=O)N3CCCC3)N2C1c1ccc(C)cc1C (stereo not drawn)	GPT2 inh inconclusive, HEK cytotox inconclusive, 3T3 cytotox 25µM, NPR1 antag inconclusive
CSc1ccc(NC(=O)C2CCN(C(=O)c3nnn4c3COC(c3ccc(C)cc3)C4)CC2)cc1 (stereo not drawn)	FLuc inh inconclusive
CCOCCNC(=O)C1CCN(C(=O)c2ccc(-c3cncnc3)cc2)CC1	none (no result: FLuc inh, NPR1 antag)
COc1cccc(-c2cccc(CN3CCCC3C(=O)N3CCN(C)CC3)c2)c1 (stereo not drawn)	none (no result: FLuc inh, NPR1 antag)
COc1ccc(NC(=O)C2CCN(C(=O)c3ncn4c3COC(c3ccc(F)cc3)C4)CC2)cc1F (stereo not drawn)	FLuc inh inconclusive
COc1ccc(CC2(CO)CCN(c3nccc(N)n3)CC2)cc1	HEK cytotox inconclusive
CC(C)NC(=O)N[C@H]1C[C@@H](Cc2cc(CN(C)c3ccccc3)on2)C1(C)C	HEK cytotox inconclusive, 3T3 cytotox inconclusive
Cc1cnc(C(=O)N2C[C@@H](Oc3ccccc3)C[C@H]2C(=O)N2CCCC2)cn1	none
Cc1ccc(NC(=O)CN2C(=O)NC(c3ccc(Cl)cc3)C3=C2COC3=O)cc1Cl (stereo not drawn)	FLuc inh inconclusive, HEK cytotox 32µM, 3T3 cytotox 28µM, NPR1 antag inconclusive
Cc1ccc(C2=NC3(CCN(C(=O)c4ccc(N(C)C)cc4)CC3)ON2)cc1	FLuc inh inconclusive, HEK cytotox inconclusive
O=C(Nc1ccc2c(c1)C(=O)N1CCC[C@H]1C(=O)N2)c1cc(-c2ccccc2)n[nH]1	3T3 cytotox inconclusive
COc1ccc(-c2nc(-c3c(C)noc3C)cc3[nH]c(C)cc23)cn1	GPT2 inh inconclusive, HEK cytotox inconclusive, 3T3 cytotox inconclusive
Cc1ccc(NC(=O)Cn2c(C)cc3nc4n(c(=O)c32)CCCCC4)cc1Cl	HEK cytotox 28.2µM, 3T3 cytotox 39.8µM
FC(F)(F)c1cccc(C2=NOC3(CCN(Cc4ccccc4)C3)C2)c1 (stereo not drawn)	GPT2 inh inconclusive, HEK cytotox 45µM, 3T3 cytotox inconclusive (no result: FLuc inh, NPR1 antag)
O=C(C[C@@H]1CCNC[C@@H]1Cc1cc(CSc2ccccc2)on1)NC1CCCCC1	HEK cytotox 89µM, 3T3 cytotox 100µM
COc1cccc(-c2cc3c(=O)n(CCNC(=O)c4ccoc4)ccn3n2)c1	FLuc inh inconclusive, HEK cytotox 45µM
Cc1ccsc1C(=O)N1CCC2(CC1)NCCc1c2[nH]c2ccccc12	HEK cytotox 45µM
CCN1CCC(N2CCC3(CC2)NCCc2c3[nH]c3ccc(OC)cc23)CC1	HEK cytotox 32µM, 3T3 cytotox 32µM
CCN1CC(C(=O)NCc2cccc(-c3ccccc3)c2)CCC1=O (stereo not drawn)	HEK cytotox 35µM, 3T3 cytotox inconclusive, NPR1 antag inconclusive
CCn1cc([S+](=O)([O-])N2CCN(C(=O)N3CC4CC(C3)[C@H]3CCCC(=O)N3C4)CC2)cn1 (stereo partly drawn)	none
COc1ccc(NC(=O)COc2ccc(NC(=O)C3CC3)cn2)cc1	none
COCc1nc2nc(-c3ccccc3)c(-c3ccc(N4CCN(C)CC4)nc3)cc2n1C	FLuc inh inconclusive, HEK cytotox inconclusive, 3T3 cytotox inconclusive, NPR1 antag 14µM
COc1ccc(CN2CCc3nc(C(=O)Nc4ccccc4)oc3CC2)cc1	FLuc inh 20µM, HEK cytotox inconclusive, 3T3 cytotox inconclusive, NPR1 antag 25µM
O[C@@H]1C[C@@H](c2nc(-c3ccc4c(c3)OCO4)no2)N(CC2CC2)C1	FLuc inh 22µM, HEK cytotox inconclusive
Fc1cc(Nc2ncc(-c3cccnc3)c3c2OCC3)cc(N2CCOCC2)c1	FLuc inh inconclusive, HEK cytotox inconclusive, 3T3 cytotox inconclusive
CC(C)(Oc1nn(CC2CCOCC2)c2ccccc12)C(=O)Nc1ccccn1	HEK cytotox inconclusive
COC(=O)C1=C(C)N=C2SC=C(CC(=O)NCc3ccccc3)N2C1c1ccccc1C (stereo not drawn)	HEK cytotox 45µM, 3T3 cytotox inconclusive
COc1ccc(C(=O)Nc2cccc(-c3nnc4n3CCCC4)c2)cn1	none
O=C(CCC1CCCN(Cc2cccn2-c2nccs2)C1)Nc1ccccc1F (stereo not drawn)	none
